Hits are enriched below; roughly 10% of the tested compounds scored in any of these assays.
BAZ2B inh: blocks human BAZ2B; AlphaScreen BAZ2B-H3K14Ac peptide displacement; Potency, µM (highest dose often 114 µM), for the others: at the highest dose activity change, negative = inhibition, most hits filed as inhibitors; actives 4.4% (n = 360,000); AID 504333; note: % is set by controls: 0 for no effect and ±100 for the full control effect; nearly all actives have a fitted effect of over 60% in size
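Complex of BAZ2B and biotin-H3K14Ac (50 nM apiece) forms over 30 min at RT, then faces library compounds up to 110 uM for another 30 min; AlphaScreen beads added, 20 min dark incubation, luminescence read.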
HP1b chromo inh: blocks HP1-beta chromodomain binding to methylated histone tails; AlphaScreen HP1-beta / biotin-H3K9me3 peptide binding; Potency, µM (doses to about 114 µM), for inactives: at the highest dose activity change, negative = inhibition, most hits filed as inhibitors; actives 0.56% (n = 390,000); AID 540317; note: nearly all actives have a fitted effect of over 70% in size
Target sequence (P83916 whole entry, looked up): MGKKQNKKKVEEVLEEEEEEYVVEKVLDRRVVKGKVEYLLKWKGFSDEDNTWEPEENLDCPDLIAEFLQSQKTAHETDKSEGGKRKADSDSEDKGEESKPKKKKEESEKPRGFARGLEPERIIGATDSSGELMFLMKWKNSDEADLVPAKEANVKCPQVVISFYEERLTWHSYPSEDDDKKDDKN
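Compound inhibition of the preformed complex between 50 nM HP1-beta and 50 nM biotinylated H3K9me3 peptide was read by AlphaScreen. Buffer was PBS pH 7.4 with 0.01% Tween-20. Incubations ran 30 min at room temperature, with 10 ug/mL donor/acceptor beads.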
G9a block: blocks human histone lysine methyltransferase G9a | G9a H3K9 monomethylation, AlphaScreen, 2 h | Potency, µM (doses to about 102 µM), without a hit: at the top dose activity, negative = inhibition, usual class: inhibitors | actives 8.8% (n = 350,000); note: % is set by controls: 0 for no effect and ±100 for the full control effect; nearly all actives have a fitted effect of over 75% in size
Target sequence (Q96KQ7 913-1193 limits assumed): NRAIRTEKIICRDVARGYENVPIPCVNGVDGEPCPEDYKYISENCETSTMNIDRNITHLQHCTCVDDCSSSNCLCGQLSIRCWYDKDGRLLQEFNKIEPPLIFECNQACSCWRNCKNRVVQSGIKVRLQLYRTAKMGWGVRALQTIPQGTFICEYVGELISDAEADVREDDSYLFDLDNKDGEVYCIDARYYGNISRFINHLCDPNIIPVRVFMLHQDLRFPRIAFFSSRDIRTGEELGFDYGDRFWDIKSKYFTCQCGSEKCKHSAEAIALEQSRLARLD
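Quantitative HTS format: methyltransferase activity on a biotin-tagged H3K9 peptide is measured by AlphaScreen, using a rabbit anti-monomethyl-H3K9 antibody with streptavidin donor and anti-IgG acceptor beads. Final levels are 20 nM enzyme, 500 nM peptide, 20 uM SAM; 2 h RT.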
L3MBTL1 block: inhibitors of human L3MBTL1; Q9Y468; AlphaScreen L3MBTL1–H3K9me1 peptide binding; Potency, µM (highest dose often 57.1 µM), inactives show at the top dose activity, negative = inhibition, usual class: inhibitors; actives 0.66% (n = 230,000); note: % is set by controls: 0 for no effect and ±100 for the full control effect; nearly all actives have a fitted effect of over 60% in size
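Read-out is AlphaScreen signal from streptavidin donor and nickel chelate acceptor beads (10 ug/mL final each) bridging L3MBTL1 (50 nM) and biotinylated K9-monomethylated H3(1-15) peptide (75 nM), after 30 min compound exposure at room temperature.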
JMJD2A Tudor: JMJD2A Tudor domain (human) inhibition; actives 4.4% (n = 390,000); Potency, µM (top dose mostly 114 µM), without a hit: top-dose activity change, negative = inhibition, actives largely listed as inhibitors; AID 504339; O75164; AlphaScreen JMJD2A-Tudor / H3K4me3 peptide binding; note: % is set by controls: 0 for no effect and ±100 for the full control effect; nearly all actives have a fitted effect of over 50% in size
GLS inhibitor: glutaminase GLS (human) inhibition. O94925. GLS enzymatic activity, qHTS titration. Potency, µM (top dose mostly 45.5 µM), without a hit: top-dose activity change, negative = inhibition, usual class: inhibitors. actives 0.21% (n = 410,000). AID 624170; note: % is set by controls: 0 for no effect and ±100 for the full control effect
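Read-out is an Amplex red fluorescence increase coupled through glutamate oxidase and HRP, measured before and after 30 min room-temperature incubation. hKGA is in 45 mM KH2PO4 (pH 8.2) with 0.02% Tween-20; glutamine added as 1mM solution.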
* hit, by the source's call; ? = inconclusive; nt = no result given; [ ] = remark or other dose. Calls come from the whole dose curve; as a rule, active = well fitted curve in the direction sought with a large enough effect; inconclusive = small, poorly fitted or top-dose-only effect, or another doubt; inactive = no such curve, though single readings can be large; an effect the other way counts as inactive or inconclusive. Potency is the fitted concentration of half-maximal effect.

SMILES	BAZ2B inh	HP1b chromo inh	G9a block	L3MBTL1 block	JMJD2A Tudor	GLS inhibitor
Cc1ccc(C(=O)NCCc2ccc(S(N)(=O)=O)cc2)cc1-n1cnc2cccnc21	-21%	32%	?	nt	6%	1%
CCOCCCNC(=O)c1cc(=O)[nH]c2ccc(S(=O)(=O)N3CCCC3)cc12	5%	53%	1%[59 µM]	nt	3%	5%
COc1ccc2cc(C(c3nnnn3C3CCCC3)N3CCc4ccccc4C3)c(=O)[nH]c2c1 (stereo unspecified)	nt	13%	10µM*	-3%	-25%	-1%
CCOc1cccc(C2c3c(oc4ccc(F)cc4c3=O)C(=O)N2c2cc(C)ccn2)c1 (stereo unspecified)	31%	70%	30%[59 µM]	nt	-9%	-4%
CC(=O)N1CCN(Cc2nc3cc(NC(=O)COc4cccc(C)c4)ccc3n2C)CC1	?	10%	6.3µM*	nt	-21%	2%
CCOC(=O)c1nc(NCc2ccc(Cl)cc2)c2c(C)noc2n1	-1%	18%[57 µM]	-3%[59 µM]	nt	-11%	1%
COc1ccc(NS(=O)(=O)c2ccc(NC(=S)NC(=O)c3cccnc3)cc2)nn1	-30%	-10%	28µM*	24%	0%[11.4 µM]	-21%
CCOc1ccccc1CNC(=O)C1CCN(C(=O)N2CC(CC)Oc3ccc(C)cc32)CC1 (stereo unspecified)	?	18%	-50%[59 µM]	nt	-29%	0%
CCOC(=O)C(=CNNc1cccc(Cl)c1)C(=O)OCC	-8%	?	3.5µM*	-23%	79µM*	?
Cc1c(Cl)cccc1Nc1n[nH]c(=S)s1	nt	50µM*	nt	nt	11µM*	19%
COCC1CCN(Cc2cn(Cc3ccccc3)nc2-c2cc3ccccc3o2)CC1	56µM*	38%	0%	?	-19%	6%
O=C(Cn1nc(Cc2cccnc2)c2ccccc2c1=O)Nc1ccc(F)c(Cl)c1	-5%	29%	4%[59 µM]	nt	-20%	-9%
COc1ccc(C(=O)N2CCC[C@@]3(CCN(c4cccc(-c5ccccc5)c4)C3)C2)cc1	nt	nt	-21%[12.7 µM]	nt	nt	nt
CN(CCc1cn[nH]c1)C(=O)CC1C(=O)NCCN1Cc1ccccc1C(F)(F)F (stereo unspecified)	-18%	42%	45µM*	-14%	-14%	0%
COC(=O)CCC(=O)OC1(C)C(=O)C2=CN(c3ccc(OC)cc3)C(c3ccc(OC)cc3)=CC2=C(Br)C1=O (stereo unspecified)	nt	?	nt	nt	40µM*	-2%
CC1CCN(S(=O)(=O)c2ccc3c(ccc(=O)n3CC(=O)Nc3ccc(C(C)C)cc3)c2)CC1	-7%	8%[57 µM]	-9%[59 µM]	nt	-13%	-14%
COc1ccc(NC(=O)CN2C(=O)C3(SCC(=O)N3c3cccc(OC)c3)c3ccccc32)cc1 (stereo unspecified)	1%[57.1 µM]	-4%	-31%[59 µM]	nt	-21%	-5%
CNCC(=O)NC(CCCN=C(N)N)C(=O)NC(C(=O)NC(Cc1ccc(O)cc1)C(=O)NC(C(=O)NC(Cc1cnc[nH]1)C(=O)N1CCCC1C(=O)NC(C)C(=O)O)C(C)C)C(C)C (stereo unspecified)	nt	nt	?	nt	nt	13%
O=C(Nc1ccc(F)c(Cl)c1)N1CCN2CCCCC2C1 (stereo unspecified)	?	1%	-30%[59 µM]	nt	-13%	10%
CC1CC=CC2C1C(=O)N(Cc1ccccc1)C2c1ccc2ccccc2c1 (stereo unspecified)	nt	34%	nt	nt	6%	nt
COc1cc(C(=O)Nc2ccc(-c3nc4ccccc4o3)c(O)c2)cc(OC)c1OC	-7%	42%	-12%[59 µM]	nt	-6%	-2%
O=[N+]([O-])c1ccc(OCCN2CCNCC2)cc1	50µM*	?	nt	16%	25µM*	-9%
Cc1cc(/C=N/n2cnnc2)c(C)n1-c1ccc(OCc2ccc(F)cc2)cc1	?	?	?	-16%	56µM*	20%
O=C(CSc1nccn1Cc1ccc(F)cc1)Nc1nc2ccccc2s1	?	-18%[57 µM]	-47%[59 µM]	nt	?	-4%
Cc1ccc(C(c2c(O)nc3n(c2=O)CCS3)c2c(O)nc3n(c2=O)CCS3)cc1	3%	6%	10µM*	2%	-18%	-11%
SMILES	BAZ2B inh	HP1b chromo inh	G9a block	L3MBTL1 block	JMJD2A Tudor	GLS inhibitor
Nc1cc(N)c(OCC(F)(F)F)cc1OCC(F)(F)F	?	?	50µM*	?	?	-3%
Cc1c(Cl)cn2c(=O)cc(CN3CCN(c4ccc(F)cc4)CC3)nc2c1Cl	?	nt	50µM*	nt	nt	nt
CC1CCCN(Cc2c(O)ccc3c2O/C(=C\c2ccco2)C3=O)C1 (stereo unspecified)	?	-10%	3.5µM*	-24%	?	103%
COC(=O)c1nn2c(C(F)(F)F)cc(-c3ccc(Br)o3)nc2c1Br	8%	-6%	45µM*	2%	-35%	-4%
CC1CCCCC12NC(=S)N(c1ccccc1)N2 (stereo unspecified)	-15%	?	nt	7%	11µM*	8%
Cc1nnc(-c2cccc(Br)c2)c2cn(-c3cccc(Br)c3)nc12	56µM*	23%	?	-4%	?	-2%
COCCn1c(-c2ccc(OC)cc2)cnc1SCC(=O)Nc1cccc2ccccc12	18µM*	-47%	35µM*	?	25µM*	-2%
CCS(=O)(=O)Nc1ccc(C2=NN(C(=O)c3ccco3)C(c3cccs3)C2)cc1 (stereo unspecified)	-21%	20%	-4%	nt	-21%	-12%
COC(=O)CC(N)c1ccc(Br)cc1 (stereo unspecified)	-2%	30%	-40%	7%	7%	7%
CCOc1cc(/C=C/C(=O)O)ccc1OCc1ccccc1	nt	46%	-32%	nt	2%	-10%
Cc1cccc(-n2ccnc2SCC(=O)Nc2cccc3ccccc23)c1	16µM*	?	13µM*	nt	32µM*	-15%
COC(=O)c1c2c(nc3ccccc13)CCC2	-37%	39%	?	nt	-9%	0%
Fc1cccc(CNc2ncnc3ccc(-c4ccccc4Cl)cc23)c1	-2%	nt	13%[12.7 µM]	2%	nt	nt
CC1(C)Cc2c(c(N3CCOCC3)nc3sc(C(=O)Nc4cccc(Cl)c4)c(N)c23)CO1	-8%[57.1 µM]	42%	79µM*	nt	-8%	9%
COc1ccc(OC)c(/C=N/NC(=O)c2cc[n+](CC(=O)c3ccccc3)cc2)c1	-10%	31%	79µM*	nt	-24%	1%
COc1ccc(C2NC(C(=O)O)Cc3c2[nH]c2ccccc32)cc1CN1CCN(c2ccc(F)cc2)CC1 (stereo unspecified)	?	-13%	28%[12.7 µM]	nt	?	23%
Cc1ccccc1OCC(O)CN1CCN(C)CC1 (stereo unspecified)	?	20%	50µM*	-5%	-27%	-2%
CCCCN(C)C(=O)C1CCN(Cc2ccc(OCc3ccccc3)cc2)CC1	?	-51%	?	11%	3.5µM*	-8%
O=C(CSc1cnc2ccccc2n1)c1ccc(F)cc1	9%	42%	7.1µM*	-6%	3%	9%
COc1ccccc1NC(=O)CN1CCN(c2ccccc2OC)CC1	-17%	34%	-32%	-11%	-20%	7%
COc1cc(/C=N/N=C2/NC(=O)C(Cc3ccccc3)S2)ccc1O (stereo unspecified)	5%	34%	-4%	nt	-10%	8%

High-throughput results: PubChem, National Center for Advancing Translational Sciences (NCATS)
